We go through nine compounds from PubChem BioAssay (EPA / NIEHS).

As a reminder, the AC50 is the midpoint of the concentration-response curve, whichever way the signal moves.

Assay [1] can be described thus: ATG_PXRE_CIS: Attagene CIS-FACTORIAL HepG2 Assay for human Pregnane X Receptor Element (PXRE) (AID 2282957). Conditions: HepG2 Attagene CIS-FACTORIAL PXRE reporter, mRNA; actives raise or lower the signal. The procedure, abridged:
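HepG2 cells transiently transfected with cis-element-driven multiplexed reporter units; after 24 h chemical exposure, reporter mRNA measured by RT-PCR, 6-FAM labelling, HpaI digestion and capillary electrophoresis. Bidirectional fitting relative to DMSO.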

Assay [2] can be described thus: ATG_RORE_CIS: Attagene CIS-FACTORIAL HepG2 Assay for human RAR-related Orphan Receptor Element (RORE) (AID 2282959). Particulars: HepG2 Attagene cis-factorial RORE reporter, mRNA; actives raise or lower the signal. Put shortly: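 Transient MRTU transfection of human HepG2 liver cells (FuGene 6); 24 h compound exposure; TriZol RNA, oligo(dT) RT, PCR, FAM labeling, HpaI cut, CE fragment analysis. DMSO = negative control/baseline.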

Assay [3] in a line: ATG_Sox_CIS: Attagene CIS-FACTORIAL HepG2 Assay for human SRY-box transcription factor (SOX) (AID 2282960). Conditions: HepG2 Attagene cis-factorial SOX reporter, mRNA; actives raise or lower the signal. Put shortly:
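Endogenous factor activity in human liver HepG2 cells carrying transfected cis-regulated reporter units. RNA taken 24 h post-dose, reverse-transcribed, PCR-amplified and sized by capillary electrophoresis. Gain or loss of signal fitted relative to DMSO.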

In assay [4] the target is Transcription factor Sp1 (Homo sapiens) (UniProt P08047). The assay is described as follows: ATG_Sp1_CIS: Attagene CIS-FACTORIAL HepG2 Assay for human Specificity Protein 1 (Sp1) (AID 2282961). Particulars: HepG2 Sp1 cis-reporter transcription, actives raise or lower the signal. Put shortly:
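Transient MRTU-transfected HepG2, 24 h compound exposure. Total RNA → oligo(dT) RT → PCR of reporter → 6-FAM primer extension → HpaI digest → CE. Endpoint fitted both directions vs DMSO.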

A short description of assay [5]: ATG_SREBP_CIS: Attagene CIS-FACTORIAL HepG2 Assay for human Sterol Regulatory Element Binding (SREBP) (AID 2282962). Conditions: HepG2 Attagene cis-factorial SREBP reporter, mRNA; actives raise or lower the signal. Put shortly:
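mRNA induction of transfected cis-promoter reporters in HepG2 cells, 24 h post-dose. Detection: RT-PCR with 6-FAM-labelled products, HpaI digest, capillary electrophoresis. DMSO served as negative control and baseline.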

For assay [6], the target named is Signal transducer and activator of transcription 3 (Homo sapiens) (UniProt P40763). The assay is described as follows: ATG_STAT3_CIS: Attagene CIS-FACTORIAL HepG2 Assay for human Signal Transducer and Activator of Transcription 3 (STAT3) (AID 2282963). Particulars: HepG2, Attagene cis-factorial STAT3 reporter transcription; actives raise or lower the signal. The procedure, abridged: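 HepG2 cells transiently transfected with cis-element-driven multiple reporter transcription units; after 24 h chemical exposure, reporter mRNA measured by RT-PCR, 6-FAM primer-extension labelling, HpaI digestion and capillary electrophoresis. Bidirectional fitting versus DMSO baseline.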

The nature of assay [7]: ATG_TA_CIS: Attagene CIS-FACTORIAL HepG2 Assay for human TA Basal Promoter (AID 2282964). Conditions: HepG2 Attagene CIS-factorial TA basal promoter reporter; actives raise or lower the signal. Put shortly: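 Transient MRTU transfection of HepG2 preceded 24 h compound exposure. Reporter mRNA levels were then read by RT-PCR with capillary electrophoresis, and this background-control endpoint was fitted bidirectionally to DMSO.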

Assay [8] is described as follows: ATG_TCF_b_cat_CIS: Attagene CIS-FACTORIAL HepG2 Assay for human T-Cell-Factor with beta-catenin (TCF/b-cat) (AID 2282965). Conditions: HepG2 TCF/beta-catenin cis-reporter transcription, actives raise or lower the signal. The procedure, abridged: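 HepG2 cells transiently transfected with multiple cis-promoter-regulated reporter transcription units, so endogenous transcription factor activity is measured. Reporter mRNA read 24 hours after dosing by RT-PCR, fluorescent labelling and capillary electrophoresis; bidirectional fitting against DMSO.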

The nature of assay [9]: ATG_TAL_CIS: Attagene CIS-FACTORIAL HepG2 Assay for human TAL Basal Promoter (AID 2282966).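 Note: background control endpoint measuring basal TAL promoter reporter mRNA not a specific factor.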 Particulars: HepG2 Attagene cis-factorial TAL promoter reporter; actives raise or lower the signal. Put shortly: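 HepG2 cells transiently transfected with multiplexed cis-promoter reporter units, dosed 24 h. Reporter mRNA quantified by RT-PCR, 6-FAM labelling, HpaI digestion and capillary electrophoresis; TAL basal promoter serves as background control, fitted bidirectionally versus DMSO.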

The nature of assay [10]: ATG_TGFb_CIS: Attagene CIS-FACTORIAL HepG2 Assay for human Transforming Growth Factor (TGF) (AID 2282967). Particulars: HepG2 Attagene CIS TGFb reporter, mRNA transcription; actives raise or lower the signal. Put shortly: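 After a 24-hour incubation with compound, transfected HepG2 cells were lysed for RNA; reporter cDNA was amplified, fluorescently end-labeled and separated by CE. DMSO served as baseline for bidirectional fits.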

A short description of assay [11]: ATG_VDRE_CIS: Attagene CIS-FACTORIAL HepG2 Assay for human Vitamin D Receptor Element (VDRE) (AID 2282968). Conditions: HepG2 VDRE cis-reporter transcription, actives raise or lower the signal. Put shortly: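 HepG2 cells transiently transfected with cis-element reporter units, dosed 24 h; reporter mRNA measured by RT-PCR, 6-FAM labeling, HpaI digestion and capillary electrophoresis. Activity fitted bidirectionally against DMSO baseline.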

The target of assay [12] is X-box-binding protein 1 (Homo sapiens) (UniProt P17861). The experiment in a line: ATG_Xbp1_CIS: Attagene CIS-FACTORIAL HepG2 Assay for human X-box Binding Protein 1 (XBP1) (AID 2282972). Particulars: HepG2 XBP1 cis-element reporter, Attagene multiplex; actives raise or lower the signal. Put shortly: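 Fluorescence-labelled cDNA fragments from reporter transcripts, separated by capillary electrophoresis, give the signal. Source: HepG2 cells transfected with promoter-driven reporter units, harvested 24 h post-dose. DMSO served as reference for bidirectional curve fitting.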

The nature of assay [13]: ATG_M_19_TRANS: Attagene TRANS-FACTORIAL HepG2 Assay for M19 Transcription Factor (Internal Marker) (AID 2282974; active = hit-call score of the fitted dose curve at least 0.9, where 1 is the maximum). Particulars: HepG2 Attagene TRANS-FACTORIAL M19 internal marker reporter. Put shortly:
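Fluorescence of 6-FAM-labelled reporter cDNA fragments, separated by capillary electrophoresis, served as the readout. These derived from HepG2 cells carrying transfected GAL4-UAS reporter units after 24 h dosing, with DMSO as negative control.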

Assay [14] is described as follows: ATG_GAL4_TRANS: Attagene TRANS-FACTORIAL HepG2 Assay for GAL4 (Internal Marker) (AID 2282976; active = hit-call score of the fitted dose curve at least 0.9, where 1 is the maximum). Conditions: HepG2 Attagene TRANS GAL4 internal marker reporter. Put shortly:
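Background-control readout: GAL4-UAS reporter transcript in transiently transfected HepG2 cells after 24 h compound exposure. Measured by RT-PCR, 6-FAM primer extension, HpaI digest and capillary electrophoresis; gain-of-signal fit versus DMSO.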

Assay [15] has as its target Nuclear receptor subfamily 1 group I member 3 (Homo sapiens) (UniProt Q14994). The assay is described as follows: ATG_CAR_TRANS: Attagene TRANS-FACTORIAL HepG2 Assay for human Constitutive Androstane Receptor (CAR) (AID 2282969; active = hit-call score of the fitted dose curve at least 0.9, where 1 is the maximum;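 note: activators raise reporter mRNA above DMSO so AC50 marks induction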). Conditions: HepG2 Attagene TRANS-FACTORIAL CAR reporter. The procedure, abridged:
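HepG2 cells transiently transfected with multiplexed GAL4-UAS reporter units expressing chimeric NR-Gal4 proteins; compound exposure 24 h. Reporter mRNA measured by RT-PCR, 6-FAM labelling, HpaI digestion and capillary electrophoresis; gain-of-signal fitted against DMSO baseline.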

Assay [16] addresses Glucocorticoid receptor (Homo sapiens) (UniProt P04150). The assay is described as follows: ATG_GR_TRANS: Attagene TRANS-FACTORIAL HepG2 Assay for human Glucocorticoid Receptor (GR) (AID 2282978; active = hit-call score of the fitted dose curve at least 0.9, where 1 is the maximum;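 note: activators score as hits since higher reporter transcript over DMSO is fitted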). Conditions: HepG2 Attagene TRANS GR reporter, mRNA transcription. The procedure, abridged: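 Fluorescent capillary-electrophoresis quantitation of reporter mRNA is the readout, taken 24 h after dosing human HepG2 cells carrying transiently transfected GAL4-UAS reporter units activated by chimeric NR-GAL4 fusions; activity scored as induction over DMSO.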

Assay [17] deals with Estrogen receptor (Homo sapiens) (UniProt P03372). The assay is described as follows: ATG_ERa_TRANS: Attagene TRANS-FACTORIAL HepG2 Assay for human Estrogen Receptor alpha (ERa) (AID 2282970; active = hit-call score of the fitted dose curve at least 0.9, where 1 is the maximum). Conditions: HepG2 Attagene TRANS ERa GAL4 reporter, mRNA. Put shortly: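 HepG2 cells transiently transfected with multiplexed GAL4-UAS reporter units read out chimeric NR-Gal4 activity. After 24 h compound exposure, reporter mRNA was quantified by RT-PCR, 6-FAM labeling, HpaI digestion and capillary electrophoresis, relative to DMSO.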

The target in assay [18] is Steroid hormone receptor ERR1 (Homo sapiens) (UniProt P11474). The assay is described as follows: ATG_ERRa_TRANS: Attagene TRANS-FACTORIAL HepG2 Assay for human Estrogen-Related Receptor alpha (ERRa) (AID 2282971; active = hit-call score of the fitted dose curve at least 0.9, where 1 is the maximum). Particulars: HepG2 Attagene TRANS reporter, ERRa transactivation. Put shortly: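 HepG2 cells transiently transfected with GAL4-UAS reporter units and chimeric NR-Gal4 constructs; after 24 hour compound incubation, reporter mRNA quantified by RT-PCR, fluorescent labelling and capillary electrophoresis, gain of signal versus DMSO.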

For assay [19], the target named is Estrogen-related receptor gamma (Homo sapiens) (UniProt P62508). The assay is described as follows: ATG_ERRg_TRANS: Attagene TRANS-FACTORIAL HepG2 Assay for human Estrogen-Related Receptor gamma (ERRg) (AID 2282977; active = hit-call score of the fitted dose curve at least 0.9, where 1 is the maximum;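 note: hits increase reporter signal over DMSO so potencies reflect activators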). Particulars: HepG2 Attagene TRANS reporter, ERRg transactivation. Put shortly: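 Transient HepG2 transfectants, 24 h compound exposure, GAL4-UAS reporter mRNA by RT-PCR/6-FAM labelling/capillary electrophoresis; positive direction vs DMSO.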

Values joined by “and” are separate entries in the source; they are usually repeats but may differ in a detail not shown here. Equal values may be shown once. Results filed as inconclusive are left out. More than one record can exist for a structure, and the calls need not agree. Active and inactive are the calls of the source. Rule for the calls, unless noted: active = hit-call score of the fitted dose curve at least 0.9, where 1 is the maximum; inactive = score below 0.9.

Chain of Glucocorticoid receptor (Homo sapiens) (P04150 whole entry, looked up, the tested form may be a part): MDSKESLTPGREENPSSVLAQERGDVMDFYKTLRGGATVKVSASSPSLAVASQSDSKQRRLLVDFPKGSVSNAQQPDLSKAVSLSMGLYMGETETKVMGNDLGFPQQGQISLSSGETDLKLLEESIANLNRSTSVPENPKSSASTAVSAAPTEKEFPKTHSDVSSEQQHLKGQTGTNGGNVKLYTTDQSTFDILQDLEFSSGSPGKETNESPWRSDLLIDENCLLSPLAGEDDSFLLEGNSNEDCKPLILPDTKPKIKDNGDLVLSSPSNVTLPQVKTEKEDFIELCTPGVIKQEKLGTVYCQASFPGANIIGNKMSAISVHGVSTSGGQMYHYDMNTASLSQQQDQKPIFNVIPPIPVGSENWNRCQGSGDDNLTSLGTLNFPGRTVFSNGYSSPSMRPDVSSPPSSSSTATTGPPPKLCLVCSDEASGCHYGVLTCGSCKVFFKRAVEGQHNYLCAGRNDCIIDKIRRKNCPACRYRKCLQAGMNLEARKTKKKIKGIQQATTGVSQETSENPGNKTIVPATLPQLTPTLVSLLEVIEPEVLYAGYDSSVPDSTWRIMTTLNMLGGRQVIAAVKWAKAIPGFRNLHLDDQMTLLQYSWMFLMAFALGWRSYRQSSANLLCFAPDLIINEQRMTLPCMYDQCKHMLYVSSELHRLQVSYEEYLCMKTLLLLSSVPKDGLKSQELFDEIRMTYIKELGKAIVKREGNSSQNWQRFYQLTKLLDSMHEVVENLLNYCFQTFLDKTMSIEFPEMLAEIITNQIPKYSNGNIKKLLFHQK
Chain of Nuclear receptor subfamily 1 group I member 3 (Homo sapiens) (Q14994 whole entry, looked up, the tested form may be a part): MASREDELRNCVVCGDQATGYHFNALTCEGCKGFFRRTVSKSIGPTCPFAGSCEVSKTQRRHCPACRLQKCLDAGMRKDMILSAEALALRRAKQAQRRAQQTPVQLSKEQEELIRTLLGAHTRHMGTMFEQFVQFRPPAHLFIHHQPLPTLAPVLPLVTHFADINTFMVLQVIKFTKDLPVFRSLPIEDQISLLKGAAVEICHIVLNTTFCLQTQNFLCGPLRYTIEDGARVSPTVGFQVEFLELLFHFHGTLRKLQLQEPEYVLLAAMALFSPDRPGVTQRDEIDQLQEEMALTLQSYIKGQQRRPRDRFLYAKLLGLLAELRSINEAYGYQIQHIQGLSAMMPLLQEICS
Chain of X-box-binding protein 1 (Homo sapiens) (P17861 whole entry, looked up, the tested form may be a part): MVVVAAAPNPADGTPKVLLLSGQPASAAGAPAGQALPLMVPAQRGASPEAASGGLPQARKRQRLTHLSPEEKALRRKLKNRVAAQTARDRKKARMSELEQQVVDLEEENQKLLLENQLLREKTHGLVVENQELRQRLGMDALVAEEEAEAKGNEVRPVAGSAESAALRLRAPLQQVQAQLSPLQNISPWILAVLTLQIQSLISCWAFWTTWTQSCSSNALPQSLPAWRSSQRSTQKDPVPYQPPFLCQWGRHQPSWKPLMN
Chain of Estrogen-related receptor gamma (Homo sapiens) (P62508 whole entry, looked up, the tested form may be a part): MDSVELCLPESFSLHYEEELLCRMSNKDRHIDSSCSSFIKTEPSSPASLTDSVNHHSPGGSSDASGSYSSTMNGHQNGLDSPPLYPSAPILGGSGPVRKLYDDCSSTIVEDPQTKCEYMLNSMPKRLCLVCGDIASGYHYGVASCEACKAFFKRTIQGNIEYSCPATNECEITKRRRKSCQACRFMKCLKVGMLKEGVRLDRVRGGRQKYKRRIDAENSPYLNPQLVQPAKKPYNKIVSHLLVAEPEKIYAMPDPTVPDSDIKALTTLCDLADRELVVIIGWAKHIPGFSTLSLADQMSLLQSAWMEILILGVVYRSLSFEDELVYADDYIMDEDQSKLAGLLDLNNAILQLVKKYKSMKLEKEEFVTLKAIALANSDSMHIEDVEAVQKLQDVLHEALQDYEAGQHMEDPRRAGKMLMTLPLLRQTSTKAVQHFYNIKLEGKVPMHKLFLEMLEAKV
Chain of Transcription factor Sp1 (Homo sapiens) (P08047 whole entry, looked up): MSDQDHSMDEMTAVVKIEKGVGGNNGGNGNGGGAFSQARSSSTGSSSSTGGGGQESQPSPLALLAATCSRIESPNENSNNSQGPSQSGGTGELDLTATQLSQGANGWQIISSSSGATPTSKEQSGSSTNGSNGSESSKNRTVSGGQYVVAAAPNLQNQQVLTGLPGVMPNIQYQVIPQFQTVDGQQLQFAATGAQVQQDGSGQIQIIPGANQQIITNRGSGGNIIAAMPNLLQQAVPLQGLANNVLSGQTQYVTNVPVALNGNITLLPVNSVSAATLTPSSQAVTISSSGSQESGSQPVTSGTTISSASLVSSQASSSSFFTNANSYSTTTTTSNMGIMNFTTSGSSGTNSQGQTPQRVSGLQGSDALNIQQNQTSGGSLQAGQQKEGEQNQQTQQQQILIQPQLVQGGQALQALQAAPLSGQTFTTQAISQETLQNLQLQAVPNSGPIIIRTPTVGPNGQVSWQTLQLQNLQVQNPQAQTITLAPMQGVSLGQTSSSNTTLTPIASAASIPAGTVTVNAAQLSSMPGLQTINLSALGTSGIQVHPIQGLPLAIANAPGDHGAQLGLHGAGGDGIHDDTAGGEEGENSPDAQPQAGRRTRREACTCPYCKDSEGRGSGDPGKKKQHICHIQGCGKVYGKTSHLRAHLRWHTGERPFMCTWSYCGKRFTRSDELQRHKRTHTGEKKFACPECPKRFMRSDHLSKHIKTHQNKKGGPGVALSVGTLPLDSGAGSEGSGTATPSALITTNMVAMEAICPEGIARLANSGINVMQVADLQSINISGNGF
Chain of Signal transducer and activator of transcription 3 (Homo sapiens) (P40763 whole entry, looked up): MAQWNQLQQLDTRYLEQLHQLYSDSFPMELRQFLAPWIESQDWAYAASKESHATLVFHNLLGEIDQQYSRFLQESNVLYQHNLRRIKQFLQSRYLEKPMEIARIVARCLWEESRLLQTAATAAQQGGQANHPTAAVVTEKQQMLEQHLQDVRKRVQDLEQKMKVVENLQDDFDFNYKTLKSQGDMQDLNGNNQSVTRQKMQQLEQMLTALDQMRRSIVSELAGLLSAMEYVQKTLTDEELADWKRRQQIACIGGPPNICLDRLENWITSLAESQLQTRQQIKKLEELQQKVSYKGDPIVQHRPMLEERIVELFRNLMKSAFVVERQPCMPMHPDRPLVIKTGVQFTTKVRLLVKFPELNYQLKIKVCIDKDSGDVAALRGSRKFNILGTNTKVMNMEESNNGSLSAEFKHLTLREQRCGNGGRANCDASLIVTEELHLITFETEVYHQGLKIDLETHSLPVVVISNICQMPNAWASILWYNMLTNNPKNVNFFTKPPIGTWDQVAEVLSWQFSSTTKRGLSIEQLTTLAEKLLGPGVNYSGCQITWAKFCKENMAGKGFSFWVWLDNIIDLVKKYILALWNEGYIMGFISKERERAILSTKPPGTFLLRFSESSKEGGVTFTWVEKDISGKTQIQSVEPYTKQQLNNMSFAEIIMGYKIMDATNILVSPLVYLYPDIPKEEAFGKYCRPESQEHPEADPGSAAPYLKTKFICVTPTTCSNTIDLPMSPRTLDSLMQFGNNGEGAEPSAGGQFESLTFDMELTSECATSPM
Chain of Steroid hormone receptor ERR1 (Homo sapiens) (P11474 whole entry, looked up, the tested form may be a part): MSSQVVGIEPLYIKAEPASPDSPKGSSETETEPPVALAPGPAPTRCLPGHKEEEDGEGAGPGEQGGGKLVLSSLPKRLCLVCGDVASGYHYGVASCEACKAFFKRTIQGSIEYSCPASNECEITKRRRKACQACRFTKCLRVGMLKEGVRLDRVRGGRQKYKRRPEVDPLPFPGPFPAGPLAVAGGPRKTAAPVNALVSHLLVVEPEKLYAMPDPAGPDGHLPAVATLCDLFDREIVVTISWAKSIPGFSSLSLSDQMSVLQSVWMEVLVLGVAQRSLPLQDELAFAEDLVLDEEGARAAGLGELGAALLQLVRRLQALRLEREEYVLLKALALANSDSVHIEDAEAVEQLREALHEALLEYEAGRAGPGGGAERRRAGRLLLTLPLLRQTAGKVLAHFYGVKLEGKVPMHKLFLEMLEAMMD
Chain of Estrogen receptor (Homo sapiens) (P03372 whole entry, looked up, the tested form may be a part): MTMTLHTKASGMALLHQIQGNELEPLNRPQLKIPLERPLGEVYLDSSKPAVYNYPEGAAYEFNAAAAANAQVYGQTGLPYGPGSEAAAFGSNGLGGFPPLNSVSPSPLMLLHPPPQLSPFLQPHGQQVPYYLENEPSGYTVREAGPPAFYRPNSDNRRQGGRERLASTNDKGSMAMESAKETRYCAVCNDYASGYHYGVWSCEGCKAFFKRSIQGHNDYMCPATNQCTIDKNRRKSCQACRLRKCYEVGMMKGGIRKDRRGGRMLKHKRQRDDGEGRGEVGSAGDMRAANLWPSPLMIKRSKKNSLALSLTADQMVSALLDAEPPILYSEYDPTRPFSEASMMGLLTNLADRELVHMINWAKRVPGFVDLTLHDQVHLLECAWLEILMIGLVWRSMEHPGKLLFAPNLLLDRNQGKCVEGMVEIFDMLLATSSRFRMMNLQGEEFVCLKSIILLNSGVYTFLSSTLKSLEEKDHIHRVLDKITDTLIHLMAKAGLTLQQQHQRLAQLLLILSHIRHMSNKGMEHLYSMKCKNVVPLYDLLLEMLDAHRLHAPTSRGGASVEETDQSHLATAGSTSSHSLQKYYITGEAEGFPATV

As to `CCCCCCCCCCCCCCC`, the call in assay [1], in assay [2], in assay [3], in [4], in [5] and in assay [6] was inactive. Further, the outcome in [7], in assay [8], in assay [9], in assay [10], in assay [11] and in [12] was inactive. The compound was called inactive in assay [13] and in assay [14].

For `CC(=O)Nc1ccc(O)cc1`, the call in [1], in [2], in [3], in assay [5], in assay [6] and in [7] was inactive. Also, the compound was called inactive in assay [8], in [9], in assay [10] and in [12].

Consider `O=C(O)C(=O)O`, for which the compound was classed as inactive in assay [1], in [3], in assay [5], in assay [6], in assay [7] and in [8]. Further, the compound was called inactive in assay [9], in assay [10], in assay [11], in assay [15], in [12] and in assay [13]. Besides, the result in [14] was inactive.

`CCCCN(C)C`: in [1], the AC50 is 26.9 µM (active). In addition, the outcome in [2], in [3], in assay [4], in [5], in assay [6] and in assay [7] was inactive. In addition, the call in assay [9], in assay [10], in assay [11], in assay [15], in assay [12] and in assay [16] was inactive.

Take `COC(O)c1ccccc1` (stereo unspecified): the half-maximal activity concentration (AC50) in [1] is 75.1 µM (active); in [17], 56.7 µM (active). Besides, the call in [2], in assay [3], in assay [5], in assay [7], in [8] and in assay [9] was inactive. Moreover, the compound was classed as inactive in assay [10], in [11], in assay [18], in assay [12], in [14] and in assay [19]. For the same compound, in assay [16], the compound was classed as inactive.

Consider `CC1CCC(CO)CC1` (stereo unspecified), for which the compound was classed as inactive in assay [1], in assay [2], in assay [3], in assay [4], in [5] and in assay [7]. The call in assay [9], in [10], in assay [11], in assay [12], in [13] and in assay [14] was inactive. Moreover, in assay [16], the call was inactive.

Turning to `CC(C)C=O`, the half-maximal activity concentration (AC50) in assay [1] is 61.9 µM (active) and 34.9 µM (active). Moreover, the compound was classed as inactive in [2], in [3], in assay [4], in assay [5], in assay [6] and in [7]. Further, the call in assay [9], in [10], in [11], in assay [15], in [18] and in [12] was inactive. Moreover, the compound was classed as inactive in assay [13], in assay [14] and in assay [19].

As to `O=CC(F)(F)C(F)(F)C(F)(F)F`, the compound was classed as inactive in assay [1], in assay [2], in assay [3], in assay [4], in [6] and in [7]. The result in [8], in [9], in assay [10], in [11], in assay [17] and in assay [12] was inactive. For the same compound, the outcome in [13], in [14] and in assay [16] was inactive.

For the compound `CCC(C)c1ccccc1O` (stereo unspecified), the AC50 is 27.4 µM (active) and 30.9 µM (active) in assay [1]; 74.6 µM (active) in assay [11]. Besides, the outcome in [2], in assay [3], in assay [4], in assay [5], in [6] and in [7] was inactive. For the same compound, the result in assay [9], in assay [10], in assay [11], in [15], in assay [12] and in [13] was inactive. Moreover, the compound was called inactive in [14], in assay [19] and in assay [16].
